Screening results from PubChem BioAssay.
SW480 rerep: A quantitative high throughput screen for small molecules that induce DNA re-replication in SW480 colon adenocarcinoma cells; SW480 DNA re-replication, Hoechst DNA content imaging, 48 h; Potency, µM (titrated, usually from 46.1 µM), without a hit: top-dose re-replication activation, usual class: activators; actives 1.8% (n = 340,000); AID 624297, 2012; note: % of control where 0% means no effect; nearly all actives have a fitted effect of over 55% in size
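Readout is total intensity of Hoechst-stained nuclei, excited at 405 nm and collected at 500-530 nm. Compound treatment lasted 48 hr at 37 C in 5% CO2 before staining.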
ELG1 repair inh: qHTS screen for small molecules that inhibit ELG1-dependent DNA repair in human embryonic kidney (HEK293T) cells expressing luciferase-tagged ELG1. HEK293T ELG1-luciferase reporter, luminescence, 16 h; DNA damage induced by 5-fluorouridine. Potency, µM (highest dose often 46.1 µM), inactives show at the highest dose activity change, negative = inhibition, hits mostly inhibitors. actives 2.3% (n = 330,000). AID 504467, 2011; note: % is set by controls: 0 for no effect and ±100 for the full control effect; nearly all actives have a fitted effect of over 55% in size
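Step one: seed 2,000 cells per well. Step two: pin-transfer compound or DMSO alongside 5-fluorouridine. Step three: incubate 16 hr, 37 °C, 5% CO2. Step four: add ONE-Glo, wait 30 min, read luminescence.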
Gal4-VP16 FLuc: VP16 counterscreen qHTS for inhibitors of ROR gamma transcriptional activity. Drosophila S2 Gal4-VP16 UAS-luciferase, luminescence, 20 h. AID 2546, 2010. Potency, µM (highest dose often 53.6 µM), inactives show at the top dose activity, negative = inhibition, hits mostly inhibitors. actives 3.5% (n = 310,000);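 note: Gal4-VP16 expression switched on by copper sulfate through the metallothionein promoter; % is set by controls: 0 for no effect and ±100 for the full control effect; nearly all actives have a fitted effect of over 50% in size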
RORg inh: qHTS for inhibitors of ROR gamma transcriptional activity; Nuclear receptor ROR-gamma (Mus musculus), P51450; Drosophila S2 Gal4-RORgamma UAS-luciferase reporter, 20 h; Potency, µM (highest dose often 53.6 µM), for the others: at the top dose activity change, negative = inhibition, actives largely listed as inhibitors; actives 5.4% (n = 310,000); note: % is set by controls: 0 for no effect and ±100 for the full control effect; nearly all actives have a fitted effect of over 60% in size
Target sequence (P51450 whole entry, looked up, the tested form may be a part): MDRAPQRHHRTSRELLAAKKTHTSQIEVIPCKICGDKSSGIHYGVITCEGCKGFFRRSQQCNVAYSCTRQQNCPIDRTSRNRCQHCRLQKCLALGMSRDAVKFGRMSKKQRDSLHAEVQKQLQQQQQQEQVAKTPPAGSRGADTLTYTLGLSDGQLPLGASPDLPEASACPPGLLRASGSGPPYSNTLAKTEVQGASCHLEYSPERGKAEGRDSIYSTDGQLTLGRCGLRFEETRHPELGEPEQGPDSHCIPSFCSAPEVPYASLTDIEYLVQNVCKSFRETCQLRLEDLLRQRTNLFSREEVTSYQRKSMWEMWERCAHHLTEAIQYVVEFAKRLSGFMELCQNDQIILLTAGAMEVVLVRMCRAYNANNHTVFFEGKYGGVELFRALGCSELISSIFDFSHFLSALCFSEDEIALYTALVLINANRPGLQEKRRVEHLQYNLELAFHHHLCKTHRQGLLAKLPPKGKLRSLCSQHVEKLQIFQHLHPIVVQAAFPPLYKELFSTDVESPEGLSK
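Stably transfected Drosophila Schneider cells are the test system, with ROR gamma fused to Gal4 and luciferase under UAS control; luminescence is read after 20 hr of 700 uM copper sulfate induction at ambient temperature.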
MCF10A rereplic: A quantitative high throughput screen for small molecules that induce DNA re-replication in MCF 10a normal breast cells; MCF 10A DNA re-replication, Hoechst nuclear intensity, 48 h; Potency, µM (doses to about 46.1 µM), without a hit: top-dose activity, positive = re-replication, actives largely listed as activators; actives 2.9% (n = 350,000); AID 624296, 2012; note: % of control where 0% means no effect; nearly all actives have a fitted effect of over 50% in size
* hit, by the source's call; u = inconclusive; x = no result given; [ ] = remark or other dose. In the library only some 10% were active in any assay of this set; here they are far more common. Calls come from the whole dose curve; as a rule, active = well fitted curve in the direction sought with a large enough effect; inconclusive = small, poorly fitted or top-dose-only effect, or another doubt; inactive = no such curve, though single readings can be large; an effect the other way counts as inactive or inconclusive. Potency is the fitted concentration of half-maximal effect.

SMILES	SW480 rerep	ELG1 repair inh	Gal4-VP16 FLuc	RORg inh	MCF10A rereplic
CC(C)C(=O)N1CCN(c2ccc(NC(=O)c3cccs3)cc2Cl)CC1	-27%	12µM*	u	u	4%
O=C1C2C3C=CC(C3)C2C(=O)N1c1n[nH]c(CCc2ccccc2)n1 (stereo unspecified)	-4%	12%	-1%	7%	6%
O=C(c1ccccc1)c1ccc(OCC(O)CN2CCN(S(=O)(=O)N3CCCCC3)CC2)cc1 (stereo unspecified)	9%	18µM*	-25%	2%	22%
COc1ccc(/C(N)=N/OC(=O)N2CCOCC2)cc1	u	-2%	-21%	-39%	21µM*
Cc1ccc(-c2csc(NC(=O)CSc3nc(C)cc(=O)[nH]3)n2)cc1	-3%	u	u	u	u
Cc1ccc2[nH]c3c(N4CCCCCC4)ncnc3c2c1	x	10µM*	x	8%[0.365 µM]	x
CC(C)CCNC(=O)[C@H](Cc1ccccc1)N1Cc2ccccc2C1=O	-4%	3%	3%	-1%	20%
CCN(CC(=O)Nc1c(F)cccc1F)C(=O)COc1cccc2c1OC(C)(C)C2	-149%	3%	x	x	6%
O=S(=O)(NC1CCN(S(=O)(=O)c2c(F)cccc2F)C1)c1ccc2c(c1)OCCO2 (stereo unspecified)	-10%	u	x	x	9%
COc1cccc(-c2cc(C(=O)N3CCc4ccccc4C3)[nH]n2)c1	0%	u	-11%	1.1µM*	5%
COc1ccc(F)c(CN2CCC(CO)(Cc3cccc(C(F)(F)F)c3)CC2)c1	4%	-11%	-8%	2%	u
COc1ccc(-c2nnn(CC(=O)N3CCN(c4ccc(F)cc4)CC3)n2)cc1	2%	10%	-3%	-10%	0%
O=C1CSC(c2cccc([N+](=O)[O-])c2)N1CCc1ccccc1 (stereo unspecified)	1%	5%	3%	-1%	9%
Cc1ccc(O)c(C(=O)/C=C/c2ccc3c(c2)OCCCO3)c1	u	u	2%	0%	13µM*
Cc1ccc2nc(-c3ccccc3)c(CN3CCSCC3)n2c1	0%	-13%	-5%	16µM*	4%
O=C(NCc1n[nH]c(=S)n1-c1cccc(Cl)c1)c1cccs1	24%	-1%	0%	-2%	-35%
CCC(=O)NC(=S)Nc1cccc(NC(=O)c2ccccc2C)c1	-8%	11%	-2%	u	3%
Cc1cccc(-c2cc3nc4c(c(N5CCOCC5)n3n2)CCCC4)c1	0%	u	x	4%[0.365 µM]	1%
CCCCCCCCCCCCCC(=O)OC(C)C	0%	x	-9%	-3%[10 µM]	-4%
CCCN1C(=O)C(=O)c2cc(C)ccc21	6.5µM*	u	x	x	89%
CC(=O)N1N=C(c2ccccc2)CC1c1ccccc1[N+](=O)[O-] (stereo unspecified)	-5%	u	9%	-36%	1%
Cc1c(Cl)cccc1NC(=S)NCc1cccs1	-10%	0%	7.1µM*	4.5µM*	29%
Cc1cccc(NS(=O)(=O)c2c(C(=O)N3CCOCC3)c(C)n(C)c2C)c1C	-4%	11%	2%	-2%	0%
CC1=C(\C=C/C(C)=C/C=C\C(C)=C\C(=O)O)C(C)(C)CCC1	x	x	-7%	u	x
Cc1nc(SC2CC(=O)N(c3cc(Cl)cc(Cl)c3)C2=O)nc2c1CCCC2 (stereo unspecified)	0%	10%	-2%	25%	22%
SMILES	SW480 rerep	ELG1 repair inh	Gal4-VP16 FLuc	RORg inh	MCF10A rereplic
CC1(C)CC[C@]2(C(=O)O)[C@H](O)C[C@]3(C)C(=CCC4[C@@]5(C)C[C@H](O)[C@H](O)[C@@](C)(CO)C5CC[C@]43C)[C@@H]2C1 (stereo partly specified)	-1%	10%	x	x	10%
Cc1ccc(-c2ccc(/C=N/NC(=O)CN3CCCC3)o2)cc1Cl	1%	12%	-19%	11µM*	8%
O=C(CC1S/C(=N/N=C2CCCCCC2)NC1=O)Nc1ccccc1F (stereo unspecified)	58%	-1%	x	x	14%
COc1ccccc1NC(=O)CC(=O)CSc1nnc(-c2ccc(C)cc2)n1-c1ccccc1	-65%	6%	10µM*	7.1µM*	-2%
CN1CCN(C(c2ccc(Br)cc2)c2cc(Cl)c3cccnc3c2O)CC1 (stereo unspecified)	u	u	0.79µM*	2.8µM*	u
CCOC(=O)C1(Cc2cccc(Cl)c2)CCCN(CCO)C1 (stereo unspecified)	-2%	1%	-6%	-16%	9%
COc1ccc(S(=O)(=O)N(CC(=O)O)c2ccccn2)cc1	0%	9%	-24%	4%	1%
CC(=O)N1CCN(Cc2nc3cc(NC(=O)c4ccc(Cl)cc4)ccc3n2C)CC1	3%	21µM*	-10%	2%	5%
CCCN(CC1CC1)C(=O)CSc1ncnc2sc(C)c(C)c12	-3%	18µM*	5%	4%	22%
COCCNC(=S)N/N=C/c1ccccc1C(=O)O	-8%	u	0%	12%	-3%
Clc1cnc(N/N=C/c2cccs2)c(Cl)c1	1%[9.22 µM]	u	u	7.9µM*	0%
O=[N+]([O-])c1ccc(N=Nc2ccc(O)cc2O)cc1	u	-27%	0.63µM*	u	u
COCCNC(=O)C1CCCN(S(=O)(=O)c2c(C)noc2/C=C/c2cccs2)C1 (stereo unspecified)	-20%	u	u	u	0%
CCN(CC)CCn1c(NCc2cccc(OC)c2)nc2ccccc21	-2%	2%	-8%	5.6µM*	0%
COc1ccc(S(=O)(=O)N(CC(=O)O)c2ccccc2)cc1	5%	16%	-3%	-2%	3.7µM*
COCCCN(C(=O)CSCC(=O)Nc1ccc(C)cc1)c1c(N)n(Cc2ccccc2)c(=O)[nH]c1=O	1%	x	x	x	-2%
CCN(CC)CCOc1ccc(/C(=C(\Cl)c2ccccc2)c2ccccc2)cc1	4%	-2%	-24%	-31%	5.2µM*
CCC(C)c1ccccc1NC(=O)COC(=O)c1ccc2c(c1)S(=O)(=O)c1ccccc1C2=O (stereo unspecified)	-3%	16%	-4%	2%	0%
CC(=O)c1ccc(Nc2c3ccccc3cc3occc23)cc1	x	x	-16%	11%	x
CC(C)NC(=O)c1ccccc1NC(=O)/C=C/c1cccc([N+](=O)[O-])c1	-1%	u	7.9µM*	u	-9%
O=C(CC1CCCC1)N1CCN(S(=O)(=O)c2cccc(F)c2)CC1	-7%	x	x	x	0%
Cc1cccc2cc3c(nc12)SC(=NCC1CCCO1)N(Cc1ccco1)C3 (stereo unspecified)	5.8µM*	u	3.2µM*	2.8µM*	u
